Efflux pump inh – antifungal efflux pump inhibition, Nile Red retention | S. cerevisiae Candida pump triplex | inhibition, % at 10 µM | actives 0.44% (n = 330,000) | AID 485275;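 active = plate passing quality check with inhibition over a set limit, or well fluorescence over plate mean plus 4 SD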;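 also: Nile Red retained in pooled yeast measured as flow cytometry median fluorescence; 0% = buffer negative control and 100% = Enniatin B positive control; higher means more Nile Red kept so more efflux inhibition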
LAP4-GFP MLPCN – alters LAP4-GFP fluorescence in TOR pathway yeast screen; actives 0.34% (n = 320,000); GFP response vs DMSO, % at 10 µM; S. cerevisiae LAP4-GFP multiplex, flow cytometry GFP, 3 h; median GFP as percent of DMSO wells;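 active = GFP response vs DMSO above a set limit, about the screen mean plus 3 SD, cut at about 150% in these data; inconclusive = under 70 cell events counted for the yeast strain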
RPL19A-GFP yeast – alters RPL19A-GFP fluorescence in TOR pathway yeast screen. S. cerevisiae RPL19A-GFP strain, flow cytometry, 3 h; active compounds read low. percent response vs DMSO, % at 10 µM. AID 2025. actives 0.3% (n = 330,000);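 active = percent response vs DMSO below 50%; inconclusive = fewer than 70 events counted for the yeast strain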;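 also: median channel GFP fluorescence of the barcoded RPL19A-GFP strain; ratio of sample median GFP to plate DMSO average so 100% = DMSO; lower means less RPL19A-GFP as with rapamycin TOR inhibition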
AGP1 TOR yeast – yeast TOR pathway AGP1-GFP modulation; actives 0.02% (n = 320,000); GFP response vs DMSO, % at 10 µM; S. cerevisiae AGP1-GFP multiplex flow cytometry, 3 h; GFP as percent of DMSO wells;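 active = GFP response relative to DMSO above a set limit, near screen average plus 3 SD, cut at about 150% in these data; inconclusive = fewer than 70 cells counted for the yeast strain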;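 also: median GFP channel fluorescence of the gated AGP1 strain per well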
MEP2 TOR yeast – alters MEP2-GFP fluorescence in TOR pathway yeast screen. S. cerevisiae MEP2-GFP strain, flow cytometry GFP, 3 h; 100% = DMSO control level. GFP response vs DMSO, % at 10 µM. actives 0.51% (n = 330,000);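 active = GFP response versus DMSO above a set limit, roughly screen mean plus 3 SD, cut at about 180% in these data; inconclusive = fewer than 70 cells counted for a yeast strain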;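 also: median GFP fluorescence of the barcode-gated MEP2-GFP cells per well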
CIT2-GFP yeast – yeast TOR pathway CIT2-GFP modulation | S. cerevisiae CIT2-GFP strain, flow cytometry, 3 h; 100 means same as DMSO wells | GFP response vs DMSO, % at 10 µM | actives 0.065% (n = 320,000) | AID 2029;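 active = GFP response relative to DMSO above a set limit, near the screen mean plus 3 SD, cut at about 150% in these data; inconclusive = Fewer than 70 cells measured for a yeast strain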;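 also: ratio of well median GFP fluorescence to mean of DMSO wells on the plate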
LAP4-GFP pick2 – reconfirmed LAP4-GFP TOR pathway modulator in yeast; shares compounds with LAP4-GFP MLPCN; GFP response vs DMSO, % at 10 µM; actives 20% (n = 590); AID 2621; S. cerevisiae LAP4-GFP strain, flow cytometry GFP, 3 h;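 active = GFP signal as percent of the solvent control above about 150%, meaning raised reporter expression, limit read from the data; inconclusive = fewer than 70 cells counted in the well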;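 also: ratio of well median GFP fluorescence to plate DMSO mean so 100% = DMSO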
MEP2-GFP pick2 – second confirmation of modulators of TOR reporter MEP2-GFP in yeast | GFP response vs DMSO, % at 10 µM | S. cerevisiae MEP2-GFP strain, flow cytometry GFP, 3 h | shares compounds with LAP4-GFP MLPCN | AID 2622 | actives 10% (n = 590);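 active = GFP signal above 150% of the solvent control wells, that is a rise of more than half; inconclusive = fewer than 70 yeast cells counted in the well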;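 also: median channel GFP fluorescence of all gated yeast cells per well; ratio of median GFP to plate DMSO average so 100% = DMSO level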
RPL19A-GFP pick2 – second confirmation of modulators of TOR reporter RPL19A-GFP in yeast; shares compounds with LAP4-GFP MLPCN; S. cerevisiae RPL19A-GFP strain, flow cytometry GFP, 3 h; active compounds read low; 100% means same as DMSO wells; GFP response vs DMSO, % at 10 µM; actives 3% (n = 590); AID 2623;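 active = under 65% GFP response relative to DMSO; inconclusive = yeast strain with under 70 measured events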;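 also: median GFP channel fluorescence per well over the all cells gate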
CIT2 GFP CP2 – yeast CIT2-GFP TOR reporter modulation, second cherry pick. shares compounds with LAP4-GFP MLPCN. GFP response vs DMSO, % at 10 µM. actives 8% (n = 590). S. cerevisiae CIT2-GFP strain, flow cytometry GFP, 3 h; DMSO control wells read 100%. AID 2624;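 active = GFP response vs DMSO above about 150%, limit read from the data; inconclusive = fewer than 70 events counted for a yeast strain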;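 also: median green fluorescence per well over all gated yeast cells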
AGP1-GFP pick2 – second confirmation of modulators of TOR reporter AGP1-GFP in yeast; 590 tested, under 10 active; S. cerevisiae AGP1-GFP strain, flow cytometry GFP, 3 h; shares compounds with LAP4-GFP MLPCN; AID 2643; percent response vs DMSO, % at 10 µM;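 active = over 150 percent of DMSO response; inconclusive = yeast strain measured with under 70 events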;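 also: median GFP channel fluorescence over all cells without mother daughter split; sample median GFP divided by mean DMSO control so 100% equals DMSO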
Yeast autofluor – yeast s288c autofluorescence artifact, counter-screen. shares compounds with LAP4-GFP MLPCN. S. cerevisiae s288c, 520 nm autofluorescence, flow cytometry, 3 h; active compounds read high; zero means same as solvent-only cells. fluorescence change (kMESF span) at 33 µM. 610 tested, under 10 active;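 active = fluorescence span over the dose series, or activity score, above about 33, limit read from the data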
TORC1 bypass – wildtype yeast growth loss with TORC1 bypass cells unaffected; shares compounds with LAP4-GFP MLPCN; AID 504456; S. cerevisiae BY4741 spot growth rating, 48-72 h; active compounds read low; growth rating (0-3) at 30 µM; 120 tested, under 10 active;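 active = growth rating at most 1 for wild type yeast while the TORC1 bypass strain still grows fully, rated 3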
Starred values were filed as active, the others as inactive; [ ] = dose if it differs, or a comment. Hits are enriched below; roughly 1.3% of the tested compounds scored in any of these assays.

How did O=C(O)CCNS(=O)(=O)c1cccc2nsnc12 do in these assays?
Efflux pump inh: 0.0; LAP4-GFP MLPCN: 94.2; RPL19A-GFP yeast: 101.8; AGP1 TOR yeast: 105.2; MEP2 TOR yeast: 99.5; CIT2-GFP yeast: 100.6

What do the screens show for `Cc1cccc(C(=O)NNC(=O)c2ccco2)c1O`?
Efflux pump inh: 0.0; LAP4-GFP MLPCN: 112.4; RPL19A-GFP yeast: 99.8; AGP1 TOR yeast: 99.5; MEP2 TOR yeast: 115.8; CIT2-GFP yeast: 99.6

What do the screens show for `O=c1c2ccccc2nc(/C=C/c2ccc([N+](=O)[O-])o2)n1CCCO`?
Efflux pump inh: 0.3; LAP4-GFP MLPCN: 193.4*; RPL19A-GFP yeast: 104.5; AGP1 TOR yeast: 80.5; MEP2 TOR yeast: 229.8*; CIT2-GFP yeast: 178.9*; LAP4-GFP pick2: 300.0*; MEP2-GFP pick2: 352.8*; RPL19A-GFP pick2: 143.3; CIT2 GFP CP2: 274.8*; AGP1-GFP pick2: 123.9

Results for S=C(Nc1ccccc1Cl)N1CCCCCC1 ?
Efflux pump inh: -0.1; LAP4-GFP MLPCN: 92.7; RPL19A-GFP yeast: 100.3; AGP1 TOR yeast: 99.3; MEP2 TOR yeast: 100.2; CIT2-GFP yeast: 104.6

What do the screens show for `CCC(=O)N1CCc2cc(S(=O)(=O)Nc3ccc4c(c3)OCCO4)ccc21`?
Efflux pump inh: -0.1; LAP4-GFP MLPCN: 96.1; RPL19A-GFP yeast: 96.1; AGP1 TOR yeast: 102.1; MEP2 TOR yeast: 100.0; CIT2-GFP yeast: 96.3

How did O=[N+]([O-])c1ccc(-c2cn3nc(-c4ccccc4)c(-c4ccccc4)nc3n2)cc1 do in these assays?
Efflux pump inh: -0.1; LAP4-GFP MLPCN: 170.7*; RPL19A-GFP yeast: 105.1; AGP1 TOR yeast: 50.4; MEP2 TOR yeast: 260.9*; CIT2-GFP yeast: 118.6; Yeast autofluor: 3.13

How did O=C(CSC1=NS(=O)(=O)c2ccccc21)Nc1ccccc1 do in these assays?
Efflux pump inh: -0.2; LAP4-GFP MLPCN: 115.6; RPL19A-GFP yeast: 59.2; AGP1 TOR yeast: 64.9; MEP2 TOR yeast: 90.4; CIT2-GFP yeast: 67.6; LAP4-GFP pick2: 113.2; MEP2-GFP pick2: 124.0; RPL19A-GFP pick2: 61.6*; CIT2 GFP CP2: 115.4; AGP1-GFP pick2: 71.6; Yeast autofluor: 0.5

What do the screens show for `COc1cc2c(cc1OC)C(c1ccccc1)NCC2` (stereo not given)?
Efflux pump inh: 0.1; LAP4-GFP MLPCN: 92.7; RPL19A-GFP yeast: 102.2; AGP1 TOR yeast: 97.9; MEP2 TOR yeast: 97.3; CIT2-GFP yeast: 102.6

Results for N#C/C(=C\c1ccc(-c2nc3ccccc3s2)o1)C(N)=O ?
Efflux pump inh: 0.1; LAP4-GFP MLPCN: 93.0; RPL19A-GFP yeast: 95.1; AGP1 TOR yeast: 96.7; MEP2 TOR yeast: 88.0; CIT2-GFP yeast: 89.8

What do the screens show for `O=C1COc2ccc(C(=O)COC(=O)c3cc(S(=O)(=O)N4CCOCC4)ccc3F)cc2N1`?
Efflux pump inh: -0.1; LAP4-GFP MLPCN: 98.8; RPL19A-GFP yeast: 96.7; AGP1 TOR yeast: 99.6; MEP2 TOR yeast: 98.3; CIT2-GFP yeast: 90.7

What do the screens show for `Cc1ccc(NC(=S)N(CCCN2CCOCC2)Cc2cccs2)c(C)c1`?
Efflux pump inh: -0.8; LAP4-GFP MLPCN: 121.7; RPL19A-GFP yeast: 98.9; AGP1 TOR yeast: 97.9; MEP2 TOR yeast: 221.9*; CIT2-GFP yeast: 97.6

How did Cc1cc(CNC(=O)C2CCC(=O)N(Cc3cccc(C(F)(F)F)c3)C2)no1 (stereo not given) do in these assays?
Efflux pump inh: 0.0; LAP4-GFP MLPCN: 94.1; RPL19A-GFP yeast: 110.3; AGP1 TOR yeast: 107.2; MEP2 TOR yeast: 97.1; CIT2-GFP yeast: 105.0

What do the screens show for `COc1ccc(C(C)=O)cc1COC(=O)c1cnc(Cl)c(Cl)c1`?
Efflux pump inh: 0.3; LAP4-GFP MLPCN: 99.5; RPL19A-GFP yeast: 63.7; AGP1 TOR yeast: 72.9; MEP2 TOR yeast: 134.8; CIT2-GFP yeast: 90.9; LAP4-GFP pick2: 114.2; MEP2-GFP pick2: 125.8; RPL19A-GFP pick2: 97.8; CIT2 GFP CP2: 108.5; AGP1-GFP pick2: 108.0

Results for CCOCCCNC(=O)C1CCCN(S(=O)(=O)c2cccc3nsnc23)C1 (stereo not given) ?
Efflux pump inh: 0.2; LAP4-GFP MLPCN: 234.3*; RPL19A-GFP yeast: 72.3; AGP1 TOR yeast: 99.7; MEP2 TOR yeast: 86.2; CIT2-GFP yeast: 68.2; LAP4-GFP pick2: 97.1; MEP2-GFP pick2: 104.8; RPL19A-GFP pick2: 100.0; CIT2 GFP CP2: 100.7; AGP1-GFP pick2: 100.8

How did O=C(Nc1ccccc1N1CCOCC1)c1ccc([N+](=O)[O-])o1 do in these assays?
Efflux pump inh: -2.8; LAP4-GFP MLPCN: 39.7; RPL19A-GFP yeast: 45.4*; AGP1 TOR yeast: 22.2; MEP2 TOR yeast: 68.3; CIT2-GFP yeast: 51.7

How did O=C(COC(=O)c1cccc(F)c1)NC(=O)NCc1ccccc1 do in these assays?
Efflux pump inh: 0.4; LAP4-GFP MLPCN: 99.9; RPL19A-GFP yeast: 99.5; AGP1 TOR yeast: 97.3; MEP2 TOR yeast: 102.2; CIT2-GFP yeast: 101.8

Results for CC(=O)c1ccc(NS(=O)(=O)c2ccc3c(c2)N(C)CCO3)cc1 ?
Efflux pump inh: 0.2; LAP4-GFP MLPCN: 98.3; RPL19A-GFP yeast: 95.8; AGP1 TOR yeast: 96.1; MEP2 TOR yeast: 102.2; CIT2-GFP yeast: 92.3

Results for CC(=O)Nc1sc2c(c1C(c1ccc(F)cc1)N1CCOCC1)CCCC2 (stereo not given) ?
Efflux pump inh: -0.1; LAP4-GFP MLPCN: 104.4; RPL19A-GFP yeast: 99.8; AGP1 TOR yeast: 105.2; MEP2 TOR yeast: 101.8; CIT2-GFP yeast: 99.5

Bioassay records (PubChem BioAssay)
